Common to all, as to assay: DAPPL (digital affinity profiling via proximity ligation, sequencing); 10 mM Tris-HCl pH 7.5, 50 mM NaCl, 1 mM DTT, 4% glycerol, room temperature, 30 min; GST-TFs on glutathione beads, 16-mer random dsDNA library, 0.1% formaldehyde crosslink after washing; high values mean tight binding
The target in one experiment is T1, FEV (Homo sapiens, UniProt Q99581 1-238).
T1 sequence: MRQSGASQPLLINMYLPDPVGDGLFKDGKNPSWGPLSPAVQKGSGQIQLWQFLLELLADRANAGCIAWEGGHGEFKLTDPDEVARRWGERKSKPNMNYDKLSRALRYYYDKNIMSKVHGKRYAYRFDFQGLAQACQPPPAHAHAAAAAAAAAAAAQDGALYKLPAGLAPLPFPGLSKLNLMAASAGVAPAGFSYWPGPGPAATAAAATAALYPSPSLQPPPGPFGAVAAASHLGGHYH
The settings on record: protein: recombinant; tags: N-terminal GST; dsDNA, one strand shown. The method, boiled down:
(§1)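 Human transcription factors were made in yeast as GST fusions, captured on glutathione beads and barcoded with DNA. With a tag-only sample included, the pool was incubated with 200 nmole of a random double-stranded 16-mer DNA library in Tris/NaCl/DTT/glycerol buffer at room temperature for 30 min, then crosslinked with 0.1% formaldehyde after washing, ligated by proximity, amplified and sequenced. For binding signal, each hexamer's read frequency for a factor is divided by its frequency for the tag-only sample.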

A further experiment addresses ETV5 (Homo sapiens, UniProt P41161 1-510). The settings on record: protein: recombinant; tags: N-terminal GST; dsDNA, one strand shown. The method, boiled down: as §1
The target in another experiment is HSF1 (Homo sapiens, UniProt Q00613 1-529). The settings on record: protein: recombinant; tags: N-terminal GST; chain copies: 3; dsDNA, one strand shown. The essentials: as §1
Chain of HSF1 (Q00613 whole entry): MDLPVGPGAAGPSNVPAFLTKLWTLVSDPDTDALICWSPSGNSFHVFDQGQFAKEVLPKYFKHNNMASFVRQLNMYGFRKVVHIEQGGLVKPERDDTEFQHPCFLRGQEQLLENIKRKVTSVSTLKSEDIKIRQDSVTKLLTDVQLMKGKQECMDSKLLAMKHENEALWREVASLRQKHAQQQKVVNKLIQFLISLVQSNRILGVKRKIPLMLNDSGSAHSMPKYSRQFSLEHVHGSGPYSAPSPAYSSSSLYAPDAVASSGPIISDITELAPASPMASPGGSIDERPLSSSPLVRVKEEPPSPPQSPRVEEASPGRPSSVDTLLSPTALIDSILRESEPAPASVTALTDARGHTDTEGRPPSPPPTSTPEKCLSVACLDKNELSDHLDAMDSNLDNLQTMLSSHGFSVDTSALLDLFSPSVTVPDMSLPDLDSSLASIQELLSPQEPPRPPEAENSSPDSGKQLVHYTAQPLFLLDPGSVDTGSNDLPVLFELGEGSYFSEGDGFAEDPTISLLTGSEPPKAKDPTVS
In the next experiment the target is T2, SPIC (Homo sapiens, UniProt Q8N5J4 1-248).
T2 sequence: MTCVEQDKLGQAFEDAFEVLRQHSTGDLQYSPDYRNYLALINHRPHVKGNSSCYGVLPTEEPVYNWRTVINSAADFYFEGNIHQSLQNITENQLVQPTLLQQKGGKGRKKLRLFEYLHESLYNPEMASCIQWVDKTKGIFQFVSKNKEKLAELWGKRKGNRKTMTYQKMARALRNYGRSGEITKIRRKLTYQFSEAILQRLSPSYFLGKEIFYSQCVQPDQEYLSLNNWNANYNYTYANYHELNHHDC
The settings on record: protein: recombinant; tags: N-terminal GST; dsDNA, one strand shown. The essentials:
as §1

The target of the next experiment is ELF4 (Homo sapiens, UniProt Q99607 1-663). The settings on record: protein: recombinant; tags: N-terminal GST; dsDNA, one strand shown. The method, boiled down: as §1
Chain of ELF4 (Q99607 whole entry): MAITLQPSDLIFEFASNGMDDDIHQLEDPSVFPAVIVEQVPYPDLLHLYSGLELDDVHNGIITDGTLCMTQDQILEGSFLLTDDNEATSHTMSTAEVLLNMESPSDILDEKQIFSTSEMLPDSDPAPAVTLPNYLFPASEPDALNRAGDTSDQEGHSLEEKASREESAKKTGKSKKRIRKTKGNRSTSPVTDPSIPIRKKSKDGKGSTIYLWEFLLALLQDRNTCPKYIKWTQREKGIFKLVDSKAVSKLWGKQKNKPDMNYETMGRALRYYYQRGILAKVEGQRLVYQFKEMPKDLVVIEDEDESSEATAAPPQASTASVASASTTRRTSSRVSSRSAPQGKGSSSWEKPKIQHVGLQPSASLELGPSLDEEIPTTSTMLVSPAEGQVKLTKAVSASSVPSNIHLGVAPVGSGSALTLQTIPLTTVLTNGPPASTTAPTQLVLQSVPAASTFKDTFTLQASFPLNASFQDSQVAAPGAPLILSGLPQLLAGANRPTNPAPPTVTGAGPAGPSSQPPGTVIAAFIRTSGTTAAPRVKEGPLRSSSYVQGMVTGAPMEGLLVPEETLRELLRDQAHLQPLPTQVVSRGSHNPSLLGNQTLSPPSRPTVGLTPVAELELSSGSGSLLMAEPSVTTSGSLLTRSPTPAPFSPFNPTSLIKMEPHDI
A further experiment has as its target T3, ELK4 (Homo sapiens, UniProt P28324-2 1-405).
T3 sequence: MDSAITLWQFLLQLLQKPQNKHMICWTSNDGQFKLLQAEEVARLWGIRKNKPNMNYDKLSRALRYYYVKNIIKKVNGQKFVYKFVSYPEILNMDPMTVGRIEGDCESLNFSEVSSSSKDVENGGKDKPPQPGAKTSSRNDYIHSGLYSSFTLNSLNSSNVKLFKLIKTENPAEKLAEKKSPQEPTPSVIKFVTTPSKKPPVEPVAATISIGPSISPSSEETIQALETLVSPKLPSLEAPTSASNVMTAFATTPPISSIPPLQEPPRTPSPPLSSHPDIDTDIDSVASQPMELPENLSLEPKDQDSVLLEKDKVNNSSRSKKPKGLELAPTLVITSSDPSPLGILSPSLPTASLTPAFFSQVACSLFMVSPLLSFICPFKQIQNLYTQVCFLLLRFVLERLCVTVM
The settings on record: protein: recombinant; tags: N-terminal GST; dsDNA, one strand shown. The method, boiled down: as §1

The target of another experiment is T4, ETV2 (Homo sapiens, UniProt O00321 1-342).
T4 sequence: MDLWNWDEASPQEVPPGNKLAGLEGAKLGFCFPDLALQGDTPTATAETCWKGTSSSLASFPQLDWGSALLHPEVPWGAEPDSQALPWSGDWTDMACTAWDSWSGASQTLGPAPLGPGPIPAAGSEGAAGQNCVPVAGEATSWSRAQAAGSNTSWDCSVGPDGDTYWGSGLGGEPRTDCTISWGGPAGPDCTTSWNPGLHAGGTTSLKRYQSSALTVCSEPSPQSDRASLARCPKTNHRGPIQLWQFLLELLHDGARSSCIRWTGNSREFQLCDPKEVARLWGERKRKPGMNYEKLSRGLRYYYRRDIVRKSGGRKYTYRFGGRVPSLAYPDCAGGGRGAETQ
The settings on record: protein: recombinant; tags: N-terminal GST; dsDNA, one strand shown. The method, boiled down: as §1

For another experiment, the target named is T5, ELF3 (Homo sapiens, UniProt P78545 1-371).
T5 sequence: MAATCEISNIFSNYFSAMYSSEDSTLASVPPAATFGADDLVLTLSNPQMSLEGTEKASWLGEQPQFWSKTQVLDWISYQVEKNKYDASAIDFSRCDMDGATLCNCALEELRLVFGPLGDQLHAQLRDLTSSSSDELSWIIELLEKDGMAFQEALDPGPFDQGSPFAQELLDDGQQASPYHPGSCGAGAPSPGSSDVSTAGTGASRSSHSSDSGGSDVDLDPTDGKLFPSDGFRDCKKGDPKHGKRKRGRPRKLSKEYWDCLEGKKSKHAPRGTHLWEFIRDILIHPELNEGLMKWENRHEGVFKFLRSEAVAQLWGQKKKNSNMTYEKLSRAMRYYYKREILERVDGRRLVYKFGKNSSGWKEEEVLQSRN
The settings on record: protein: recombinant; tags: N-terminal GST; dsDNA, one strand shown. The essentials:
as §1

Another experiment addresses CRX (Homo sapiens, UniProt O43186 1-299). The settings on record: protein: recombinant; tags: N-terminal GST; dsDNA, one strand shown. The method, boiled down: as §1
The target in another experiment is ETV1 (Homo sapiens, UniProt P50549 1-477). The settings on record: protein: recombinant; tags: N-terminal GST; dsDNA, one strand shown. The essentials:
as §1

The next experiment deals with T6, ERF (Homo sapiens, UniProt P50548 1-548).
T6 sequence: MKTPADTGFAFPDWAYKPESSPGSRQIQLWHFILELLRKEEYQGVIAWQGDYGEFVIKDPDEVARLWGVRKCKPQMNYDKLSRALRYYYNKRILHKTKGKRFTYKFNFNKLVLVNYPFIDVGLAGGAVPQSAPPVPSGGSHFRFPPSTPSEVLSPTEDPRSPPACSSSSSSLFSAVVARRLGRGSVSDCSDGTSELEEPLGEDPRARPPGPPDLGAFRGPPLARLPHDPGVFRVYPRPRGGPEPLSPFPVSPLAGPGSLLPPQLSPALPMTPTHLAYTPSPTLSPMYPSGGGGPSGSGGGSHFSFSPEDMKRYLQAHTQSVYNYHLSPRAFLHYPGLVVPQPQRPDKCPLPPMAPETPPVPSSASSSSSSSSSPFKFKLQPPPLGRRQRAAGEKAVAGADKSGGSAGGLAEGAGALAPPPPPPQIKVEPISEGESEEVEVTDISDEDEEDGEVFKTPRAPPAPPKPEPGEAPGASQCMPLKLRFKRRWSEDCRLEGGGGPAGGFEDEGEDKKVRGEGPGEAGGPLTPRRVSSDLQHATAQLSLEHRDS
The settings on record: protein: recombinant; tags: N-terminal GST; dsDNA, one strand shown. The essentials: as §1

The target of the next experiment is T7, ETV3L (Homo sapiens, UniProt Q6ZN32 1-361).
T7 sequence: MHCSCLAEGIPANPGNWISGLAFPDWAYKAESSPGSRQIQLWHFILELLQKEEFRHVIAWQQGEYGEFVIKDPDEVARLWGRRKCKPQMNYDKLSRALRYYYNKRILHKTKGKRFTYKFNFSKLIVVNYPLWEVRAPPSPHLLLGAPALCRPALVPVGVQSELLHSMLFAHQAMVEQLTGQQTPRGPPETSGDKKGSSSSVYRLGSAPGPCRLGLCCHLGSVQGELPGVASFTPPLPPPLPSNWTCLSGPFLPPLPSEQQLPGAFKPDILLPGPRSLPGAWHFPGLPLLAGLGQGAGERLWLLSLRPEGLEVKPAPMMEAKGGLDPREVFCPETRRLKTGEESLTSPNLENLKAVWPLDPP
The settings on record: protein: recombinant; tags: N-terminal GST; dsDNA, one strand shown. The method, boiled down: as §1

The next experiment has as its target T8, ETS2 (Homo sapiens, UniProt P15036 1-469).
T8 sequence: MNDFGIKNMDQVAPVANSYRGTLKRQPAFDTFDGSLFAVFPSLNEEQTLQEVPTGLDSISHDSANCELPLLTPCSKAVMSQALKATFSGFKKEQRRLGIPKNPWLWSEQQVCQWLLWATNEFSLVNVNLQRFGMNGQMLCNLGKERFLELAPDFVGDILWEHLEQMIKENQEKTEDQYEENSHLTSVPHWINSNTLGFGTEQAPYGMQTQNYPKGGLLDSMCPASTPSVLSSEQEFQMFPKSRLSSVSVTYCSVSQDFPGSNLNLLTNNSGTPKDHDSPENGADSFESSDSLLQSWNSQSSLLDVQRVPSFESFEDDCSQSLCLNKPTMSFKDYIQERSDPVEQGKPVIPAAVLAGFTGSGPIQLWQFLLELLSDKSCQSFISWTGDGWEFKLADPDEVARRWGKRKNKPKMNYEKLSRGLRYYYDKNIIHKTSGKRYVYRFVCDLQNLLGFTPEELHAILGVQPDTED
The settings on record: protein: recombinant; tags: N-terminal GST; dsDNA, one strand shown. The essentials: as §1

The next experiment deals with T9, SPDEF (Homo sapiens, UniProt O95238 1-335).
T9 sequence: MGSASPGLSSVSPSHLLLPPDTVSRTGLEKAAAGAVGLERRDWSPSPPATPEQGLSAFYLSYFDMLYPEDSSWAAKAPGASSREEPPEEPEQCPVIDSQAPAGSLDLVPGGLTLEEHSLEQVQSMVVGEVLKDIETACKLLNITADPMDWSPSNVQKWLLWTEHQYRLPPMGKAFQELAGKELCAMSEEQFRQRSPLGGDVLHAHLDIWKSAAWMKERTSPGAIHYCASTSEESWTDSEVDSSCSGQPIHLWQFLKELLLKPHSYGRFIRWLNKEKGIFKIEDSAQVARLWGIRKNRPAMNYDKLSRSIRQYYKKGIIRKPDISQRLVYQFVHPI
The settings on record: protein: recombinant; tags: N-terminal GST; dsDNA, one strand shown. The essentials: as §1

Another experiment addresses T10, ETV7 (Homo sapiens, UniProt Q9Y603 1-341).
T10 sequence: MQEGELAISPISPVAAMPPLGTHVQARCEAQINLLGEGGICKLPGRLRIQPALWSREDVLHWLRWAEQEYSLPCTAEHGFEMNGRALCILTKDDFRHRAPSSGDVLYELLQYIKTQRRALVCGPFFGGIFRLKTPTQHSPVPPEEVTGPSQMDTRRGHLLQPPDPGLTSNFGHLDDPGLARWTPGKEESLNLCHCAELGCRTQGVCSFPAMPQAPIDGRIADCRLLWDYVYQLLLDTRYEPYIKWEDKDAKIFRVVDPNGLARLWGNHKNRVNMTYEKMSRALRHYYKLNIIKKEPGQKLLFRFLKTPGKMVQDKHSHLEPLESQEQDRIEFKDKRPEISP
The settings on record: protein: recombinant; tags: N-terminal GST; dsDNA, one strand shown. The essentials:
as §1

The next experiment has as its target T11, ELF5 (Homo sapiens, UniProt Q9UKW6-2 1-255).
T11 sequence: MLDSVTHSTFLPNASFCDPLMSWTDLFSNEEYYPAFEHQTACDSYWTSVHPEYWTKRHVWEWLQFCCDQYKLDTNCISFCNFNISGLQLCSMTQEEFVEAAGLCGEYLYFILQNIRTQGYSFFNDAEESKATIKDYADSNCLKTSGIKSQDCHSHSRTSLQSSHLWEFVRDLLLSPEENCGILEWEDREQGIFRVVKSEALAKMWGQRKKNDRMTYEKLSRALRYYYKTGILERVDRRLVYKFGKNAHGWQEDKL
The settings on record: protein: recombinant; tags: N-terminal GST; dsDNA, one strand shown. The essentials: as §1

The next experiment concerns the target T12, ETV3 (Homo sapiens, UniProt P41162-2 1-143).
T12 sequence: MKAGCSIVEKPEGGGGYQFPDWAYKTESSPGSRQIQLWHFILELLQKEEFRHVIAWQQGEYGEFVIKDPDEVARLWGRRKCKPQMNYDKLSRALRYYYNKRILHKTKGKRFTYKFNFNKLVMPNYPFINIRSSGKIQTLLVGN
The settings on record: protein: recombinant; tags: N-terminal GST; dsDNA, one strand shown. The essentials:
as §1

The target in another experiment is ETV6 (Homo sapiens, UniProt P41212 1-452). The settings on record: protein: recombinant; tags: N-terminal GST; dsDNA, one strand shown. The essentials: as §1
Chain of ETV6 (P41212 whole entry): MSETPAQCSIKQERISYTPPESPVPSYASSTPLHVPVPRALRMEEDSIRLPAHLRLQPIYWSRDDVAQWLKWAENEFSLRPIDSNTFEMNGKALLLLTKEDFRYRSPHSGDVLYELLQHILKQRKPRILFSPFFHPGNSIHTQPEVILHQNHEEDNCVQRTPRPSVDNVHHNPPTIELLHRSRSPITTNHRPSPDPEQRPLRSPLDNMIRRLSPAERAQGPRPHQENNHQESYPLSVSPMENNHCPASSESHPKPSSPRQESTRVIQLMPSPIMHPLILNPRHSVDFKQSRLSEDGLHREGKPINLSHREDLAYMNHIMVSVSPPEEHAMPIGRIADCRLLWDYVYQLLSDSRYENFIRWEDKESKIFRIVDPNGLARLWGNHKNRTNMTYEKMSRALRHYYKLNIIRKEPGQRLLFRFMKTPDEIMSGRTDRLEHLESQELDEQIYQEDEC

Chain of CRX (O43186 whole entry): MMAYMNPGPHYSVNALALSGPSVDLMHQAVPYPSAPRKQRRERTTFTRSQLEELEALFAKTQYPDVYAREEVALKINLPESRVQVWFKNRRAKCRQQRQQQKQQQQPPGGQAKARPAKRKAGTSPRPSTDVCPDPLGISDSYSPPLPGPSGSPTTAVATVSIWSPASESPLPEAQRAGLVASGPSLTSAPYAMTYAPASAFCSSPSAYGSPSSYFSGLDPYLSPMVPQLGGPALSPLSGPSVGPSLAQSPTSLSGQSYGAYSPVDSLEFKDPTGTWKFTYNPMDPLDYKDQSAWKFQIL
Chain of ETV1 (P50549 whole entry): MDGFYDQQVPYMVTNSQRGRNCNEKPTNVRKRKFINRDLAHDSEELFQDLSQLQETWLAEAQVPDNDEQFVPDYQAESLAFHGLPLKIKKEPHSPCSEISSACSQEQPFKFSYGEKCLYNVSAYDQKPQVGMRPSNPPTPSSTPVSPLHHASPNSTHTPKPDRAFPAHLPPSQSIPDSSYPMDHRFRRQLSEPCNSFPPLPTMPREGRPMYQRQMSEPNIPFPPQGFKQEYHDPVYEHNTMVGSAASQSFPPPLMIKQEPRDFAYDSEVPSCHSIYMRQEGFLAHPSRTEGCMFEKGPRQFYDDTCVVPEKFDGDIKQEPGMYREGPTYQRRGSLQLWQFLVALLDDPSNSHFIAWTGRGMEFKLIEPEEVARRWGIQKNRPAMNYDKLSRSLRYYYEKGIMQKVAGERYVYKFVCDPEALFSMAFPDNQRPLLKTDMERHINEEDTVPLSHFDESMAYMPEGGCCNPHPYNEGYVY
Chain of ETV5 (P41161 whole entry): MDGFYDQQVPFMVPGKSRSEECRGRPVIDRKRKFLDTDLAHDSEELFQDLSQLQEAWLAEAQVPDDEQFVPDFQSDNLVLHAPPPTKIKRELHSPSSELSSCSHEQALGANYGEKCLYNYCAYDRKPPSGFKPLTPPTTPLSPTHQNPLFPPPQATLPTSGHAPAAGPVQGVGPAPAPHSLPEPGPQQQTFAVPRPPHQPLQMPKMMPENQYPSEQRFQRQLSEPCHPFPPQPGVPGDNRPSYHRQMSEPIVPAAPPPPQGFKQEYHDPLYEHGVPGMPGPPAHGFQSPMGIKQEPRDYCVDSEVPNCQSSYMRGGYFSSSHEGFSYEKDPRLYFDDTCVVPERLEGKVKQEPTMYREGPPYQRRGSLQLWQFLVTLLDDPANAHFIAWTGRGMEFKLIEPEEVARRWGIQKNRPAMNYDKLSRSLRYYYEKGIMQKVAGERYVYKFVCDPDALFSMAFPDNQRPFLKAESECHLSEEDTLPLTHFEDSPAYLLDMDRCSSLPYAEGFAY

As for TGCTAG, the binding signal is 1.15 fold enrichment (6-mer frequency, TF over GST control) with FEV; 1.3 fold enrichment (6-mer frequency, TF over GST control) in the experiment with ETV5; 1.94 fold enrichment (6-mer frequency, TF over GST control) with HSF1; 1.17 fold enrichment (6-mer frequency, TF over GST control) in the experiment with SPIC; 1.19 fold enrichment (6-mer frequency, TF over GST control) with ELF4; 1.26 fold enrichment (6-mer frequency, TF over GST control) in the experiment with ELK4. In addition, the binding signal with ETV2 was 1.01 fold enrichment (6-mer frequency, TF over GST control); with ELF3 it was 1.34 fold enrichment (6-mer frequency, TF over GST control); in the experiment with CRX, 1.21 fold enrichment (6-mer frequency, TF over GST control); with ETV1, 1.17 fold enrichment (6-mer frequency, TF over GST control); with ERF it was 1.21 fold enrichment (6-mer frequency, TF over GST control); in the experiment with ETV3L, 1.29 fold enrichment (6-mer frequency, TF over GST control). For the same sequence, the binding signal with ETS2 was 1.04 fold enrichment (6-mer frequency, TF over GST control); with SPDEF, 1.09 fold enrichment (6-mer frequency, TF over GST control); with ETV7, 1.16 fold enrichment (6-mer frequency, TF over GST control); in the experiment with ELF5, 1.09 fold enrichment (6-mer frequency, TF over GST control); with ETV3, 1.13 fold enrichment (6-mer frequency, TF over GST control); with ETV6, 1.05 fold enrichment (6-mer frequency, TF over GST control).
